# Compound activity as filed in PubChem BioAssay.
# TrxR1 substrate – qHTS Assay for Substrates of Mammalian Selenoprotein Thioredoxin Reductase 1 (TrxR1): qHTS; Thioredoxin reductase 1, cytoplasmic (Rattus norvegicus), O89049; purified TrxR1 substrate turnover, NADPH consumption readout; Potency, µM (series often up to 114 µM), without a hit: top-dose activity change, negative = substrate turnover; actives 0.01% (n = 390,000); further: on the % scale 0 is the no-effect control and ±100 the full control effect; nearly all actives have a fitted effect of over 50% in size
#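 Rat TrxR1, dispensed at 90 nM, was prereduced with 400 uM NADPH (final) for 5 min at ~22 deg C, then incubated with compound 15 min before 400 uM selenite. A first-read NADPH fluorescence drop versus no-compound background flagged substrates.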
# Nrf2 inh – Nrf2 qHTS screen for inhibitors; A549 ARE-Fluc reporter, luciferase luminescence, 18-24 h; Potency, µM (titrated, usually from 46 µM), for inactives: at the highest dose activity change, negative = inhibition, usual class: inhibitors; actives 2.1% (n = 360,000); further: on the % scale 0 is the no-effect control and ±100 the full control effect; nearly all actives have a fitted effect of over 60% in size
#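 Nrf2 function is reported as luminescence of an ARE-controlled luciferase in A549 cells. Compounds were tested at several concentrations, and a CellTiter-Fluor read on the same wells flagged cytotoxicity.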
# TrxR1 inh – qHTS Assay for Inhibitors of Mammalian Selenoprotein Thioredoxin Reductase 1 (TrxR1): qHTS; Thioredoxin reductase 1, cytoplasmic (Rattus norvegicus), O89049; recombinant rTrxR1, NADPH fluorescence consumption, selenite substrate; Potency, µM (top dose mostly 114 µM), for inactives: top-dose activity change, negative = inhibition, most hits filed as inhibitors; actives 1% (n = 390,000); AID 588453, 2011; further: on the % scale 0 is the no-effect control and ±100 the full control effect; nearly all actives have a fitted effect of over 65% in size
#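 Rat TrxR1 (90 nM in the dispensed reagent) was pre-reduced with 400 uM NADPH for 5 min at room temperature, then incubated with compound for 15 min. After 400 uM selenite was added, NADPH fluorescence (Ex 340/Em 450 nm) was followed for 8 min.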
# Mito fusion act – qHTS Assay for Small Molecule Inhibitors of Mitochondrial Division or Activators of Mitochondrial Fusion. S. cerevisiae fusion-defective mutant growth rescue, CellTiterGlo 48 h. Potency, µM (series often up to 46.1 µM), for inactives: at the highest dose growth rescue (activation), actives largely listed as activators. actives 0.23% (n = 320,000); further: % of control where 0% means no effect; nearly all actives have a fitted effect of over 45% in size
#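 Read-out: ATP-based luminescence (CellTiterGlo, 10 min ambient) reporting growth of fusion-defective ts yeast after 48 hours at 37C on glycerol/ethanol YPEG medium in the presence of compound.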
# IDH1 R132H inh – qHTS for Inhibitors of mutant isocitrate dehydrogenase 1 (IDH1): qHTS; Isocitrate dehydrogenase [NADP] cytoplasmic (Homo sapiens), O75874; IDH1-R132H enzyme, NADPH consumption, diaphorase/resazurin fluorescence; Potency, µM (doses to about 76.6 µM), for the others: top-dose activity change, negative = inhibition, usual class: inhibitors; actives 0.093% (n = 390,000); further: on the % scale 0 is the no-effect control and ±100 the full control effect; nearly all actives have a fitted effect of over 65% in size
# Target sequence (O75874 whole entry R132H, stated change not applied): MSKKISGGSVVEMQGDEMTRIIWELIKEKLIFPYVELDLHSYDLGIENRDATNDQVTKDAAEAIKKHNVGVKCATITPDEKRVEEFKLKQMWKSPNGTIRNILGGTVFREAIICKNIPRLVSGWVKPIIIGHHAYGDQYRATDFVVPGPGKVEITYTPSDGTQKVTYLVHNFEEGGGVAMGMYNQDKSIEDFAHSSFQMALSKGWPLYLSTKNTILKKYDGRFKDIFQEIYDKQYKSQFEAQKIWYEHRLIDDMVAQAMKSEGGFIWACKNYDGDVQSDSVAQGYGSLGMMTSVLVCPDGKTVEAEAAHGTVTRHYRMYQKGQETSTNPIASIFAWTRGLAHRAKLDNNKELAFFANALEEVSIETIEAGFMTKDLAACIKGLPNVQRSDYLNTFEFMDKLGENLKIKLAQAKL
#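 IDH1-R132H (0.5 ug/mL dispensed) in pH 7.5 Tris buffer was preincubated 30 min with compound, then given a substrate mix of 0.016 mM NADPH and 2 mM alpha-KG for 80 min at room temperature; remaining NADPH was read by diaphorase/resazurin fluorescence.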
# A549 tox-1 – Nrf2 qHTS screen for inhibitors: counterscreen for cytotoxicity; A549 ARE-Fluc cells, CellTiter-Fluor viability, 18-24 h; Potency, µM (titrated, usually from 46 µM), for the others: at the top dose activity change, negative = cytotoxicity, usual class: inhibitors; actives 0.16% (n = 390,000); further: on the % scale 0 is the no-effect control and ±100 the full control effect
#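 Cytotoxicity counterscreen: CellTiter-Fluor fluorescence was measured in A549 ARE_Fluc cells after 18-24 h of compound exposure in a concentration series. The subsequent BugLite luminescent read reports ARE-luciferase activity.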
# FLuc counter 3 – Nrf2 qHTS screen for inhibitors: Purified Fluc Biochemical Counterscreen for Hit Validation. shares compounds with Nrf2 inh. purified firefly luciferase, luminescence inhibition. Potency, µM (titrated, usually from 57.5 µM), for the others: top-dose activity change, negative = inhibition, hits mostly inhibitors. actives 4% (n = 1,400). AID 720522, 2013; further: on the % scale 0 is the no-effect control and ±100 the full control effect; nearly all actives have a fitted effect of over 65% in size
# A549 tox-2 – Nrf2 qHTS screen for inhibitors: A549 ARE-Fluc Cytotoxicity Counterscreen for Hit Validation; actives 2% (n = 1,400); A549 ARE-Fluc cells, cytotoxicity counterscreen; shares compounds with Nrf2 inh; Potency, µM (doses to about 46.1 µM), for the others: top-dose activity change, negative = cytotoxicity, actives largely listed as inhibitors; AID 720523, 2013;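 further: cells exposed to compounds for 18 to 24 hours; on the % scale 0 is the no-effect control and ±100 the full control effect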
# Nrf2 ARE inh – Nrf2 qHTS screen for inhibitors: Nrf2 A549 ARE-Fluc Confirmation Assay for Hit Validation; shares compounds with Nrf2 inh; A549 ARE-firefly luciferase reporter, luminescence; Potency, µM (top dose mostly 46.1 µM), for the others: at the highest dose activity change, negative = inhibition, hits mostly inhibitors; actives 74% (n = 1,400); AID 720524, 2013; further: on the % scale 0 is the no-effect control and ±100 the full control effect; nearly all actives have a fitted effect of over 65% in size
# Numbers without * were called inactive; ? = inconclusive; . = no result shown; [ ] = another dose, or the depositor's remark. Only some compounds are listed: those with a hit (about 3.1% of all), similar ones and a draw of the others. The call rests on the fitted dose curve; in most records, active means well fitted curve in the direction sought with a large enough effect; inconclusive means small, poorly fitted or top-dose-only effect, or another doubt; inactive means no such curve, though single readings can be large; an effect the other way counts as inactive or inconclusive. Potency means the concentration at half of the fitted maximal effect.
SMILES,TrxR1 substrate,Nrf2 inh,TrxR1 inh,Mito fusion act,IDH1 R132H inh,A549 tox-1,FLuc counter 3,A549 tox-2,Nrf2 ARE inh
O=C(NCc1ccco1)C1CCN(C(=O)c2cc3sccc3n2Cc2ccc(Cl)cc2)CC1,7%,?,-1%,-10%,3%,?,.,.,.
COc1ccc(OCC(O)Cn2c(NCCO)nc3c2c(=O)n(C)c(=O)n3C)cc1 (stereo unspecified),7%,7.3µM*,16%,.,13%,-6%,1%,-3%,12µM*
C[C@@H]1C[C@H]2[C@@H]3CCC4=CC(=O)C=C[C@]4(C)[C@@]3(F)[C@@H](O)C[C@]2(C)[C@H]1C(=O)CO,5%,0.018µM*,22%,0%,7%,-1%,3%,-15%,0.015µM*
CCOC(=O)CN(Cc1ccccc1)C(C(=O)NC1CCCCC1)c1ccc(OC)cc1 (stereo unspecified),-7%,-20%[9.27 µM],-1%,.,12%,0%,.,.,.
CC(=O)c1cc(-c2ccccc2)n(CCC(=O)Nc2nc3c(C)cccc3s2)c1C,-5%[57.1 µM],.,16%[57.1 µM],.,0%,0%,.,.,.
CN(C)S(=O)(=O)c1ccc(N2CCN(S(=O)(=O)c3ccc(F)cc3)CC2)c(Cl)c1,9%,5.8µM*,20%,-4%,0%,-17%,-1%,-18%,?
Cc1ccc(C(C)C)c(OCCCn2c(=O)oc3ccc(C)cc32)c1,-2%,-5%,18%,.,5%,4%,.,.,.
Cn1c(-c2ccccn2)[n+](C)c2ccccc21,0%[11.4 µM],5.2µM*,3%[11.4 µM],4%,14%,-8%,0%,-1%,10µM*
CCC(C)NC(=O)C1CCN(C(=O)c2cc3sccc3n2Cc2ccc(Cl)cc2)CC1 (stereo unspecified),1%,2.3µM*,3%,.,-1%,?,1%,?,6.5µM*
O=C(c1cccc(S(=O)(=O)N2CCN(c3ccc(F)cc3)CC2)c1)N1CCCC(C(F)(F)F)C1 (stereo unspecified),-1%,4.6µM*,14%,24%,4%,-19%,1%,-8%,5.2µM*
CCNc1ccc(/C=C/c2ccnc3ccccc23)cc1,-11%,.,-10%[0.0914 µM],.,.,.,.,.,.
CCOC(=O)C1=C(C)C(c2cccc(Oc3ccccc3)c2)NC(=S)N1 (stereo unspecified),-5%,?,6%[57.1 µM],?,-8%,3%,.,.,.
CCn1nnc2c(N3CCCC3)ncnc21,6%,-5%,-4%,.,.,0%,.,.,.
CC(C)CN(CC(C)C)S(=O)(=O)c1ccc(C(=O)Nc2sc3c(c2C(N)=O)CCN(C(C)C)C3)cc1,-1%[57.1 µM],.,20%[57.1 µM],.,-4%,25%,.,.,.
O=C(COc1ccc2oc3c(c2c1)CCCC3)Nc1ccc(Br)cc1,3%,8%,15%,.,-12%,9%,.,.,.
COc1ccc(C(=O)Nc2ccc(Cl)c(S(=O)(=O)N3CCOCC3)c2)cc1,-6%[2.29 µM],9.2µM*,-10%[2.29 µM],.,0%,-14%,21µM*,-12%,.
CC12CCC(=O)C=C1C(F)CC1C2C(O)CC2(C)C1CCC2(O)C(=O)CO (stereo unspecified),5%,0.058µM*,16%,.,4%,4%,0%,-5%,0.058µM*
CC(C)CCn1c(SCc2ccc(F)cc2Cl)nc2ccsc2c1=O,3%[57.1 µM],.,12%[57.1 µM],.,-12%,2%,.,.,.
CC(=O)OCC(=O)[C@@]1(O)CC[C@H]2[C@@H]3CCC4=CC(=O)C=C[C@]4(C)[C@H]3[C@@H](O)C[C@@]21C,1%,0.052µM*,30%,-2%,9%,-8%,0%,-6%,0.041µM*
COc1ccccc1N(C(=O)c1snc(C(N)=O)c1N)C(C(=O)NCCC(C)C)c1ccco1 (stereo unspecified),116%,?,12%,0%,-2%,-1%[1.84 µM],.,.,.
CCCc1ccc(C(C)NC(=S)NCc2ccc(F)cc2)cc1 (stereo unspecified),1%,?,18%,-4%,6%,0%,.,.,.
COC(=O)CSc1ncnc2c1sc1nc3c(cc12)COC(C)(C)C3,-3%[57.1 µM],2.9µM*,12%[57.1 µM],-1%,1%,1%,?,-3%,7.3µM*
CCOC(=O)C1CCN(S(=O)(=O)CCNC(=O)c2ccccc2)CC1,3%[57.1 µM],-18%,10%[57.1 µM],-3%,-1%,-5%,.,.,.
CCCC(=O)NC(NC(=S)Nc1ccc(N=Nc2ccccc2)cc1)C(Cl)(Cl)Cl (stereo unspecified),0%,8.2µM*,-12%,0%,-3%,?,-21%,?,7.3µM*
COc1ccc(Cl)cc1NC(=O)CSC1=Nc2ccccc2C2=NC(CCC(=O)NCc3ccc(F)cc3)C(=O)N12 (stereo unspecified),6%,3.7µM*,19%,.,-2%,?,4%,?,15µM*
COc1ccc(C2/C=C\CN(CC(C)C)C(C)C(=O)N2Cc2ccc(F)cc2)cc1 (stereo unspecified),-14%,-3%,-22%,.,.,0%,.,.,.
CCC(C(=O)OCC(=O)C1(O)CCC2C3CCC4=CC(=O)CCC4(C)C3C(O)CC21C)C(C)C (stereo unspecified),-5%,1.2µM*,8%,.,1%,-3%,-1%,-29%,.
Cc1ccc(S(=O)(=O)CC2CSc3nc4ccccc4n32)cc1 (stereo unspecified),-3%,0.73µM*,-8%,-1%,2%,0%,0%,-1%,1.3µM*
Cc1ccc(N2CCN(S(=O)(=O)N3CCCCC3)CC2)c(C)c1,-5%[57.1 µM],6.5µM*,2%[57.1 µM],16%,6%,-15%,3%,9%,9%
CC1(C)OB(c2cnc(C#N)nc2)OC1(C)C,0%,.,9%,.,.,.,.,.,.
